Source: PubChem BioAssay (NCI)
About 83,000 compounds went through this panel and 20% of them were active in at least one assay; those are over-represented in the sample as a whole.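 Each cell line was grown in a 96-well plate and treated with one concentration of compound for 48 hours. Values below 10 were considered active.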 The source made the active and inactive calls.

Each compound was assayed on K-562 leukemia (assay: NCI-60 one-dose screen, 48 h (100 = growth as untreated, 0 = no growth, -100 = all killed)). Details: 10 µM.
With `COc1cc2cc(C(=O)N3C[C@@H](CCl)c4c3cc(OC(=O)N3CCN(C)[C@@H]5CSSC[C@H]53)c3ccccc43)[nH]c2c(OC)c1OC` the growth was -6.55% (active).
For `COC(=O)C[C@](O)(CCC(C)C)C(=O)O[C@@H]1C(OC)=C[C@]23CCCN2CCc2cc4c(cc2[C@H]13)OCO4`, the growth was 1.57% (active).
For `O=C(/C=C/c1ccc(Cl)cc1)c1nc2ccccc2n1Cc1ccc(F)cc1`, the growth was 5.25% (active).
In the case of `CC[C@]12C=CCN3CC[C@@]4(c5ccc(OC)cc5N(C)[C@H]4[C@@](O)(C(=O)OC)[C@@H]1OC(=O)CCC[P+](C1CCCCC1)(C1CCCCC1)C1CCCCC1)[C@@H]32`, the growth is reported as 3.31% (active).
In the case of `CC(=O)Oc1ccccc1C(=O)NC([Se])=NC1CCCCC1`, the growth is reported as 61.8% (inactive).
In the case of `CCOP(=O)(CC(F)(F)C(F)(F)F)OCC`, the growth is reported as 5.12% (active).
`CC(C)C[C@H](NC(=O)CNC(=O)C[C@H]1O[C@@H]2OC3(C)CC[C@H]4[C@H](C)CC[C@@H]([C@H]1C)[C@@]24OO3)B(O)O` was tested, and the growth was 4% (active).
For `C[C@H]1[C@@H](Oc2ccc(-c3cn(-c4ccnc5cc(Cl)ccc45)nn3)cc2)O[C@@H]2OC3(C)CC[C@H]4[C@H](C)CC[C@@H]1[C@@]24OO3`, the growth was 22.2% (inactive).
In the case of `C[C@H]1[C@H](OC(=O)CCC(=O)N(CCCc2cn(-c3ccc([N+](=O)[O-])cc3)nn2)CCNc2ccnc3cc(Cl)ccc23)O[C@@H]2OC3(C)CC[C@H]4[C@H](C)CC[C@@H]1[C@@]24OO3`, the growth is reported as 8.36% (active).
For `COc1cc2cc(C(=O)N3C[C@@H](CCl)c4c3cc(OC(=O)N3CCN(C)[C@@H]5CSSC[C@@H]53)c3ccccc43)[nH]c2c(OC)c1OC`, the growth was 10.1% (inactive).
In the case of `COc1cc2cc(C(=O)N3C[C@@H](CCl)c4c3cc(OC(=O)N3CCN(C(=O)CCC(=O)N5CCN(C)CC5)[C@@H]5CSSC[C@@H]53)c3ccccc43)[nH]c2c(OC)c1OC`, the growth is reported as -17.8% (active).
For `COC(=O)c1ccc(-n2cc(CCCN(CCNc3ccnc4cc(Cl)ccc34)C(=O)CCC(=O)O[C@@H]3O[C@@H]4OC5(C)CC[C@H]6[C@H](C)CC[C@@H]([C@H]3C)[C@@]46OO5)nn2)cc1`, the growth was 5.64% (active).
In the case of `O=C([Se]C1C=CCCC1)c1ccc(C(=O)[Se]C2C=CCCC2)s1` (stereo not given), the growth is reported as 6.15% (active).
For `O=C(/C=C/c1cccc(Br)c1)c1nc2ccccc2n1Cc1ccc(F)cc1`, the growth was 5.36% (active).
With `CC[C@]12C=CCN3CC[C@@]4(c5ccc(OC)cc5N(C)[C@H]4[C@@](O)(C(=O)OC)[C@@H]1OC(=O)CCC[P+](c1ccc(C)cc1)(c1ccc(C)cc1)c1ccc(C)cc1)[C@@H]32` the growth was -13.4% (active).
For `O=C(NC([Se])=NC1CCCCC1)c1ccccc1`, the growth was 59.2% (inactive).
With `O=C(/C=C/c1ccc(F)cc1)c1nc2ccccc2n1Cc1ccc(F)cc1` the growth was 1.64% (active).
In the case of `O=C(/C=C/c1ccccc1)c1nc2ccccc2n1Cc1ccc(Br)cc1`, the growth is reported as -17.2% (active).
`C=CC[Se]C(=O)c1cncc(C(=O)[Se]CC=C)c1` was tested, and the growth was -15.7% (active).
For `COc1ccc(OC)c(/C=C/C(=O)c2nc3ccccc3n2Cc2ccc(F)cc2)c1`, the growth was 0.885% (active).
In the case of `O=C(/C=C/c1ccc(F)cc1)c1nc2ccccc2n1Cc1ccc(Br)cc1`, the growth is reported as -12.7% (active).
With `CC[C@]12C=CCN3CC[C@@]4(c5ccc(OC)cc5N(C)[C@H]4[C@@](O)(C(=O)OC)[C@@H]1OC(=O)CCCC[P+](c1ccc(C)cc1)(c1ccc(C)cc1)c1ccc(C)cc1)[C@@H]32` the growth was 0.797% (active).
In the case of `CC(C)N=C([Se])NC(=O)c1cccs1`, the growth is reported as 71% (inactive).
With `Cc1ccc2[nH]c(=S)n(-c3ccc(F)cc3)c(=O)c2c1` the growth was 96.6% (inactive).
For `C#CC[Se]C(=O)c1ccc2n[se]nc2c1`, the growth was 4.82% (active).
In the case of `CC1=C(COCCOC(=O)c2ccc(S(=O)(=O)F)cc2)C2=C(C)C3(CC3)[C@@](C)(O)C(=O)C2=C1`, the growth is reported as 32.6% (inactive).
`CC12CCC3(CCC(=O)NCCCNc4ccnc5cc(Cl)ccc45)[C@@](C)(OO[C@]3(C)O1)O2` was tested, and the growth was 14.4% (inactive).
For `O=C(/C=C/c1ccc(Br)cc1)c1nc2ccccc2n1Cc1ccc(Br)cc1`, the growth was 0.898% (active).
In the case of `COC(=O)CCn1c(-c2ccc(-n3cc(-c4ccc(O[C@H]5O[C@@H]6OC7(C)CC[C@H]8[C@H](C)CC[C@@H]([C@H]5C)[C@@]68OO7)cc4)nn3)cc2)nc2ccccc21`, the growth is reported as 21% (inactive).
For `N#C[Se]CC(=O)Nc1cccc(C(F)(F)F)c1`, the growth was 20.5% (inactive).
In the case of `CCC[Se]C(=O)c1ccc(C(=O)[Se]CCC)s1`, the growth is reported as 7.32% (active).
In the case of `C[C@H]1[C@@H](CC(=O)N[C@@H](Cc2coc3ccccc23)B(O)O)O[C@@H]2OC3(C)CC[C@H]4[C@H](C)CC[C@@H]1[C@@]24OO3`, the growth is reported as 4.86% (active).
`O=C(/C=C/c1ccco1)c1nc2ccccc2n1Cc1ccc(F)cc1` was tested, and the growth was 20.7% (inactive).
For `COC(=O)C[C@](O)(CCC(C)C)C(=O)O[C@H]1C(OC)=C[C@@]23CCCN2CCc2cc4c(cc2[C@@H]13)OCO4`, the growth was 4.01% (active).
In the case of `C[C@H]1[C@H](OC(=O)CCC(=O)N(CCCc2cn(-c3ccc(C#N)cc3)nn2)CCNc2ccnc3cc(Cl)ccc23)O[C@@H]2OC3(C)CC[C@H]4[C@H](C)CC[C@@H]1[C@@]24OO3`, the growth is reported as 6.77% (active).
